In PubChem BioAssay (NCI):
Compounds without any hit were thinned out: in the full panel of roughly 83,000, 20% have a hit.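 48-hour exposure, single concentration, 96-well plates; percent growth endpoint where 0 means no net growth. Active: below 10.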 Unmarked numbers belong to inactive results. Activity calls are given as the source filed them.

system: HL-60(TB) leukemia; test: NCI-60 one-dose screen, 48 h (100 = growth as untreated, 0 = no growth, -100 = all killed); conditions: 10 µM unless noted

| SMILES | growth |
| --- | --- |
| COc1cccc(/C=C2\COc3ccc(O)c(O)c3C2=O)c1OC | -24.4% (active) |
| O=C1NC(=O)C(CSc2ccccc2)(c2ccccc2)N1 (centres undefined) | 99.9% |
| CCN(CC)c1ccc(C2=NN(C(C)=O)C(c3cc(OC)c(OC)c(OC)c3)C2)cc1 (centres undefined) | -42% (active) |
| COc1cnc2c(c1)C(=O)c1c-2n(CCCN2CCOCC2)c(=O)c2cc(Cl)ccc12 | -4.61% (active) |
| COc1cc(C2C=C(c3ccc(C)cc3)Nc3nc(SC)[nH]c(=O)c32)ccc1Oc1ccnc2cc(Cl)ccc12 (centres undefined) | 104% |
| CC(=O)c1cccc(Nc2ncnc3ccc(NC(=O)c4ccco4)cc23)c1 | 122% |
| COc1cc([C@@H]2c3cc4c(cc3[C@H](O)[C@H]3COC(=O)[C@H]23)OCO4)cc(OC)c1OC | -50.2% (active) |
| O=c1[nH]nc(-c2ccc(Cl)cc2)cc1Cc1ccccc1 | 77% |
| NC1=Nc2cc(OCCCCN3Cc4ccccc4C3)c(OCC3CC3)cc2C12CCCC2 | 20.2% |
| COc1ccc(-n2nc(C(=O)NCC(=O)Nc3nc4cc(OC)ccc4s3)c3ccccc3c2=O)cc1 | 61.7% |
| CCNC(=O)Oc1ccc(/C(=C(/CC)Cc2ccccc2)c2ccc(OCCN3CCCC3)cc2)cc1 | 69.2% |
| CC(=O)Nc1ccc2c(c1)Cc1c(F)c(F)c(F)c(F)c1-2 | 65.5% |
| O=C1/C(=C/c2ccc(OCCCOc3ccc(Cl)cc3)cc2)N=C2SCCCN12 | 93% |
| COc1ccc(Sc2[nH]c(C=O)c3ccccc23)cc1 | 14.7% |
